Results with a measured potency or affinity are listed apart. Active and inactive are the calls of the source.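 How the source made its calls: active means signal drop with fitted half-maximal dose at most twice the top valid dose, active in every repeat; inconclusive means repeats disagree, or flat partial inhibition, or poor fit; inactive means inactive in every repeat, including opposite effects.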
Target: Caspase-3 (Homo sapiens) (UniProt P42574)
Assay: caspase-3 enzyme inhibitors, selectivity check, dose response, selectivity assay for caspase-6 allosteric inhibitor project, biochemical, fluorescence, cherry-picked samples (AID 743291)
Details: Recombinant caspase-3, Z-DEVD-R110 cleavage fluorescence; series mostly up to 35 µM

Sequence of Caspase-3 (Homo sapiens) (P42574 whole entry, looked up): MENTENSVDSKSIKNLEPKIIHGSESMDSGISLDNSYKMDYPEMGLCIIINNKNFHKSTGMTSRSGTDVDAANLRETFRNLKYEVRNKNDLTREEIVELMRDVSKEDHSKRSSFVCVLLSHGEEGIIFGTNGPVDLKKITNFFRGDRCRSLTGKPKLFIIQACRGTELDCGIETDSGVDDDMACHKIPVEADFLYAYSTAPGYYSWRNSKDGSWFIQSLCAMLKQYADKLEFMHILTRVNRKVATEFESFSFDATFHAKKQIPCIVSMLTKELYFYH

outcome, inactive:
Cc1oc2c(cc(NS(=O)(=O)c3ccc(C(C)C)cc3)c3ccccc32)c1C(=O)O
CCCCN(C(=O)c1cccc(-n2cccc2)c1)c1c(N)n(Cc2ccccc2)c(=O)[nH]c1=O
Cc1c(CCC(=O)O)c(=O)oc2c(C)c(OCc3ccccc3Cl)ccc12
CO[C@H]1CN(C)C(=O)c2cc(NC(C)=O)ccc2OC[C@@H](C)N(C(=O)CC2CC2)C[C@H]1C
CN(C)CCCNc1cc(O)c2ncccc2c1
Cc1ccc(NC(=O)CN(C)C(=O)c2cccc(-n3cccc3)c2)cc1
COc1cc(NC(=O)COC(=O)c2ccc([N+](=O)[O-])s2)cc(OC)c1OC
Cc1cccc(NC(=O)CNC(=O)c2cccc(-n3cccc3)c2)c1C
O=C1NC(=O)C(=Cc2ccccc2[N+](=O)[O-])S1
Nc1cc2nn(-c3ccccc3)nc2cc1Cl
CCOC(=O)c1sc2nc(OCCN3CCOCC3)cc(C)c2c1N
O=c1ccc2c(-c3ccccc3S(=O)(=O)O)c3ccc(O)c(O)c3oc-2c1O
O=C(O)CC(CCc1ccccc1)OC1OC(CO)C(O)C(O)C1O (stereo not drawn)
COc1ccccc1NC(=O)COC(=O)c1ccc([N+](=O)[O-])s1
Cc1ccc(S(=O)(=O)Nc2csc(C)c2C(=O)O)cc1
Oc1cc(NCCc2cccnc2)cc2cccnc12
Cn1cnnc1SCC(=O)Nc1ncc([N+](=O)[O-])s1
[O-][n+]1onc2c1CCc1c-2nn(-c2ccccc2Cl)[n+]1[O-]
O=C(C[C@@H]1C[C@H]2c3cc(NC(=O)NC4CCCCC4)ccc3O[C@H]2[C@H](CO)O1)NCc1ccccn1
O=C(c1cccc(-n2cccc2)c1)N1CCN(S(=O)(=O)c2ccccc2)CC1
CC(C)(C)c1ccc(NC(=O)COC(=O)c2ccc([N+](=O)[O-])s2)cc1
O=C(O)Cc1ccc(-n2cccc2)cc1
O=C(COC(=O)c1ccccc1)Nc1ncc([N+](=O)[O-])s1
Cc1ccc(C)c(NC(=O)CN(C)C(=O)c2cccc(-n3cccc3)c2)c1
COc1cc(NC(C)CCCN)c2ncccc2c1 (stereo not drawn)
CCCc1nc2c(=O)n(C)c(=O)nc-2n(C)n1
COc1ccc(OC)c(Nc2cc3ccccc3c(=O)[nH]2)c1
O=c1[nH]c(Nc2ccc(F)cc2)cc2ccccc12
CCCCNC(=O)c1nc(C2CCNCC2)oc1-c1cccc(C(F)(F)F)c1
O=C(Nc1ccc2nc3n(c(=O)c2c1)CCCCC3)c1c(F)ccc([N+](=O)[O-])c1F
CC(CNc1ccccc1O)C(=O)O (stereo not drawn)
COCCn1c2nc(=O)n(-c3ccccc3)c(=O)c-2nc2ccccc21
O=C(O)CCc1ccc(-c2ccc(Br)cc2)n1CC(=O)O
Cc1c(NC(=O)C(C)OC(=O)c2ccc([N+](=O)[O-])s2)c(=O)n(-c2ccccc2)n1C (stereo not drawn)
Oc1cc(NCCN2CCOCC2)cc2cccnc12
Nc1cc(S(=O)(=O)O)cc([N+](=O)[O-])c1O
CCOc1c(O)ccc(/C=C2\SC(=S)NC2=O)c1[N+](=O)[O-]
O=c1cc2c(=O)oc3cc(O)c(O)oc3c2c(O)c1O

— PubChem BioAssay AID743291 (Broad Institute, 2014)
